From PubChem BioAssay (Tox21)
Inconclusive results are not listed. Where a call stands in place of a potency, no number is given. Active and inactive are the calls of the source. Calls come from the whole dose curve.
Potency is the fitted concentration of half-maximal effect.

Each compound was assayed against Acetylcholinesterase (Homo sapiens) (UniProt P22303) (assay: Acetylcholinesterase (AChE) small molecule antagonists: fluorescence cell-based qHTS assay (AID 1347398; note: nearly all actives have a fitted effect of over 50% in size)). Conditions: SH-SY5Y cells; Potency: AChE activity; outcome: AChE activity; series mostly up to 115 µM.
Acetylcholinesterase (Homo sapiens), sequence (P22303 whole entry, looked up): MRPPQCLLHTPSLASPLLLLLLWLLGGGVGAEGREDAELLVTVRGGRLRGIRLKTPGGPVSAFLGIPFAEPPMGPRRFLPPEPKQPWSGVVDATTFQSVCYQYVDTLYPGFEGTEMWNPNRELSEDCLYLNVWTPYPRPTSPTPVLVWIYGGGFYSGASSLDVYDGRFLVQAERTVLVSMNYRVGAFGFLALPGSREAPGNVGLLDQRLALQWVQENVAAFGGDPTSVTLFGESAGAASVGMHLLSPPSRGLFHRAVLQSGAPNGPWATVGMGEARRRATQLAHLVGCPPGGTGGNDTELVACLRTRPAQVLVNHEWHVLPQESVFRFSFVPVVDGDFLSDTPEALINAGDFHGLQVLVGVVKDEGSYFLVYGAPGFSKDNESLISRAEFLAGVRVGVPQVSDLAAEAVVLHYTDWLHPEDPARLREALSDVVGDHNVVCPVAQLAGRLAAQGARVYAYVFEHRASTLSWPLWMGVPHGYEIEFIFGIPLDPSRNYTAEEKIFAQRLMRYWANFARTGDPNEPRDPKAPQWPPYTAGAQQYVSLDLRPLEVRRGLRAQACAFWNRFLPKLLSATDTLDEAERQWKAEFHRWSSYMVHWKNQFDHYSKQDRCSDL
In short: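 Cells (SH-SY5Y) attached overnight, were dosed with compound or DMSO vehicle for 30 min at 37 C, and then incubated 40 min at room temperature with acetylthiocholine and Thiolite Green; green fluorescence indexed AChE activity.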
`C=C(C)C(=O)OCCCCCCCCCCCC` was tested, and the Potency was “inactive”. With `CN(C)CCC=C1c2ccccc2CCc2ccccc21` the Potency was “inactive”. In the case of `C=C(C)C(=O)OC(C)C`, the Potency is reported as “inactive”. For `O=C(NCCCN1CCOCC1)c1ccc(Cl)cc1`, the Potency was “inactive”. With `C(=C/c1ccccc1)/c1ccccc1` the Potency was “inactive”. In the case of `O=P(c1ccccc1)(c1ccccc1)c1ccccc1`, the Potency is reported as “inactive”. For `OC/C=C/c1ccccc1`, the Potency was “inactive”. In the case of `C=CC(C)(O)CC/C=C(\C)CC` (centres undefined), the Potency is reported as “inactive”. With `Cc1cc2c(OCC(CNC(C)(C)C)OC(=O)c3ccccc3)cccc2[nH]1` (centres undefined) the Potency was “inactive”. With `Nc1nc2ncc(CNc3ccc(C(=O)N[C@@H](CCC(=O)O)C(=O)O)cc3)nc2c(=O)[nH]1` the Potency was “inactive”. In the case of `CCCCOCCOCCOCCOCCO`, the Potency is reported as “inactive”. With `CC/C=C\CCOC(C)OCC` (centres undefined) the Potency was “inactive”. With `CNS(=O)(=O)c1cc(C(=O)N2CCC(CCN3C4CCC3CC(n3c(C)nc5ccccc53)C4)(c3cccc(F)c3)CC2)c(Cl)cc1F` (centres undefined) the Potency was 7.96 µM (active). With `O=Cc1c2ccccc2c(Cl)c2ccccc12` the Potency was “inactive”. `CCCC(O)C(CC)CO` (centres undefined) was tested, and the Potency was “inactive”. With `[Na+]` the Potency was “inactive”. With `CC(=O)O[C@]1(C(C)=O)CC[C@H]2[C@@H]3C=C(Cl)C4=CC(=O)CC[C@]4(C)[C@H]3CC[C@@]21C` the Potency was “inactive”. With `Clc1ccccc1C(c1ccccc1)(c1ccccc1)n1ccnc1` the Potency was “inactive”. `O=C1c2ccccc2C(=O)c2c1ccc(O)c2O` was tested, and the Potency was “inactive”. In the case of `CC(C)Cc1nccs1`, the Potency is reported as “inactive”. `CCCCCCCCC1CO1` (centres undefined) was tested, and the Potency was “inactive”. In the case of `CCOC(=O)[C@H](CCc1ccccc1)N[C@@H](C)C(=O)N1CCC[C@H]1C(=O)O`, the Potency is reported as “inactive”. With `C=C[C@@H](C)CCC=C(C)C` the Potency was “inactive”. With `CCCNC(=O)NS(=O)(=O)c1ccc(Cl)cc1` the Potency was “inactive”. With `CCCC(C)C` the Potency was “inactive”. `O=S(=O)(O)CCS` was tested, and the Potency was “inactive”. `CCCCCCCCCC(=O)O` was tested, and the Potency was “inactive”. For `Nc1ccccc1N`, the Potency was “inactive”. In the case of `C=CCOC(=O)CCCCCC`, the Potency is reported as “inactive”. In the case of `CC(=O)Nc1ccc(C(=O)O)cc1`, the Potency is reported as “inactive”. With `CC1=NN(c2cc(Cl)c(S(=O)(=O)O)cc2Cl)C(=O)C1N=Nc1ccc(S(=O)(=O)O)cc1` (centres undefined) the Potency was “inactive”. `C=CC(C)(CCC=C(C)C)OC(C)=O` (centres undefined) was tested, and the Potency was “inactive”. In the case of `FC(F)(F)/C(=N\OCC1OCCO1)c1ccc(Cl)cc1`, the Potency is reported as “inactive”. `O=[Se](O)O` was tested, and the Potency was “inactive”. In the case of `O=C(Oc1ccccc1)c1ccc(O)cc1`, the Potency is reported as “inactive”. In the case of `Cc1cccc(C)c1NC(=O)CN1CCN(CCCC(c2ccc(F)cc2)c2ccc(F)cc2)CC1`, the Potency is reported as “inactive”. With `CS(=O)(=O)c1ccc(Cl)cc1` the Potency was “inactive”. `CC[C@H](NC(C)C)[C@H](O)c1ccc(O)c2[nH]c(=O)ccc12` was tested, and the Potency was “inactive”. `CCc1ccc(O)cc1` was tested, and the Potency was “inactive”.
